# PubChem BioAssay AID1224864 (Chung Lab, Department of Pediatrics, Emory University, 2016)
# The campaign covered roughly 2,000 compounds. About 20 (1%) were called active. How the calls were made is not given here. Shown is part of a subset that was picked to be rich in actives.
# Target: Cystic fibrosis transmembrane conductance regulator (Homo sapiens) (UniProt P13569)
# Assay: correctors of F508del-CFTR surface localization, primary screen, imaging, HeLa, high-content microscopy, immunofluorescence (AID 1224864);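 further: HeLa cells stably expressing F508del-CFTR stained with 3G11 antibody against NBD1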;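 on plasma membrane CFTR intensity: mean immunofluorescence in a thin cell-margin band taken as plasma membrane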
# Details: PM immunofluorescence imaging, 24 h, at 10 µM, stronger effect = higher value, relative to vehicle wells set at 100; total CFTR intensity: measured here: total cellular F508del-CFTR signal
# Sequence of Cystic fibrosis transmembrane conductance regulator (Homo sapiens) (P13569 whole entry, looked up, stated change not applied): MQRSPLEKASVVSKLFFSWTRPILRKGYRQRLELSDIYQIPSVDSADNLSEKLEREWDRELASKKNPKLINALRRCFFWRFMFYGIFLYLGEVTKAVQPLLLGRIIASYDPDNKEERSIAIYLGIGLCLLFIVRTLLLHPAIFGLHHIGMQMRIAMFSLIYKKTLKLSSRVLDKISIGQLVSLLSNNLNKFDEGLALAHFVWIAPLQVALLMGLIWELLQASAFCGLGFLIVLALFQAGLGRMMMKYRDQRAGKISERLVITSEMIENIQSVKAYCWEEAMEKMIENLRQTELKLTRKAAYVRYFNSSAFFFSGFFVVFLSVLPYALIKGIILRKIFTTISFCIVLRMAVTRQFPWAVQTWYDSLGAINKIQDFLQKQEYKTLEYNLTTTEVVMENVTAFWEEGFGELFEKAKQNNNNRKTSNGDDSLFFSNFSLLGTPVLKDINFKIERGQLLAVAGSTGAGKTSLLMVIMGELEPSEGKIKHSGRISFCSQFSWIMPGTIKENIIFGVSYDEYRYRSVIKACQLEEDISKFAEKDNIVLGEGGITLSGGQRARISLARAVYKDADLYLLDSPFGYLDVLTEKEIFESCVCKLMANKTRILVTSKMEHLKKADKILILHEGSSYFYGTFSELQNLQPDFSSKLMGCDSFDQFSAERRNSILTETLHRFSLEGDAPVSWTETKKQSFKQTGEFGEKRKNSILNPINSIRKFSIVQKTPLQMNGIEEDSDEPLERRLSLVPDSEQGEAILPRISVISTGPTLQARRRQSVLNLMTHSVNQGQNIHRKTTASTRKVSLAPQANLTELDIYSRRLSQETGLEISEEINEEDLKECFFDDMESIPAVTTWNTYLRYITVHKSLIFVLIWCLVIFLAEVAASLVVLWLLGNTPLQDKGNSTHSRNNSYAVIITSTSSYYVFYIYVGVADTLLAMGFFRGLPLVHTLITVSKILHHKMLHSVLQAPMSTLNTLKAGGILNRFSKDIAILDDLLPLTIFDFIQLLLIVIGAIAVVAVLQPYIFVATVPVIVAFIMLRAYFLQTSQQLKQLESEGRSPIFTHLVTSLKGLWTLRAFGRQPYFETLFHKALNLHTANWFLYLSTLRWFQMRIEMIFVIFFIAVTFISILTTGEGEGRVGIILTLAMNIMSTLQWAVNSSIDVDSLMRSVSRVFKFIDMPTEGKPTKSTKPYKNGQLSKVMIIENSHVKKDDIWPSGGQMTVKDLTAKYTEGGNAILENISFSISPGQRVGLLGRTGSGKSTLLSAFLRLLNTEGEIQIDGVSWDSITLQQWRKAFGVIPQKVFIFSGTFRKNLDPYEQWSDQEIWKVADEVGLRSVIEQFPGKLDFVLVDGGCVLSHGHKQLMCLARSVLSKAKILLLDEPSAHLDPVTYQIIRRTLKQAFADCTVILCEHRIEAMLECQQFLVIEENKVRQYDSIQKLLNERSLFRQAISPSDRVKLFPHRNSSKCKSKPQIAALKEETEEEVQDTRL
SMILES,plasma membrane CFTR intensity,total CFTR intensity [%]
COc1ccccc1Oc1c(C)oc2c(CN3CCN(CCO)CC3)c(O)ccc2c1=O,90% (inactive),89
CC(C)C(CCN1C(=O)CCC1=O)C1CCOC(C)(C)C1 (stereo not drawn),87% (inactive),90
COc1ccc(C2C(C(=O)c3ccco3)=C(O)C(=O)N2CC2CCCO2)cc1 (stereo not drawn),79% (inactive),83
NC12CC3CC(C1)CC(O)(C3)C2,89% (inactive),91
COc1ccc2cc(C3(C)NC(=O)NC3=O)ccc2c1 (stereo not drawn),89% (inactive),88
COc1ccc2[nH]cc(CCNC(=O)C3CCCNC3=O)c2c1 (stereo not drawn),87% (inactive),85
C#C[C@]1(O)CC[C@H]2[C@@H]3CCc4cc(OC5CCCC5)ccc4[C@H]3CC[C@@]21C,41% (inactive),30
N#C/C(C(N)=O)=c1/ccc2c(c1)N1C3=C(CCCC3)CC3CCCCC31N=2 (stereo not drawn),109% (active),123
O=C(OCC1CCCN2CCCCC12)c1ccc2c(c1)OCO2 (stereo not drawn),85% (inactive),81
CCN(CC)CCOC(=O)C1(C2CCCCC2)CCCCC1,120% (active),123
Nc1ccc(N)c(C(=O)O)c1,77% (inactive),82
O=C(COc1ccccc1)N1CCN(c2ccccc2)CC1,88% (inactive),85
O=C(CN1C(=O)c2ccccc2C1=O)Nc1cccc([N+](=O)[O-])c1,90% (inactive),91
COc1ccc2c(CC(=O)NCC3CCC(C(=O)O)CC3)cc(=O)oc2c1 (stereo not drawn),92% (inactive),94
Cc1coc2cc3oc(=O)c(CCC(=O)O)c(C)c3cc12,105% (inactive),107
CN(C)c1cc(NC(=O)CN2CCOCC2)c2ccccc2n1,91% (inactive),88
CC(C)Cn1c(=S)[nH]c2cc(C(=O)O)ccc2c1=O,78% (inactive),81
COc1ccc2c(c1OC)C(=O)OC2C1c2c(cc3c(c2OC)OCO3)CCN1C (stereo not drawn),138% (active),128
CC(C)=CCC/C(C)=C/CC/C(C)=N/O,84% (inactive),87
CCOc1ccc(C(=O)NC(C)C2COc3ccccc3O2)cc1 (stereo not drawn),82% (inactive),80
NCc1ccccc1COc1ccccc1,81% (inactive),83
CC(=O)[C@@H]1[C@@H](C(=O)c2ccc(C)cc2)[C@]2(C(=O)Nc3ccccc32)[C@H]2C=Cc3cc(F)ccc3N12,77% (inactive),114

SMILES,plasma membrane CFTR intensity,total CFTR intensity [%]
COC(=O)CN1CC(=O)N(c2ccccc2)C1=S,83% (inactive),81
Cn1c(=O)c2nc3ccccc3nc2n(C)c1=O,96% (inactive),90
O=C1CN(O)C=C2N=c3ccccc3=C2N1c1ccc([N+](=O)[O-])cc1,72% (inactive),74
COc1cc(CNCc2ccc(OC)c(OC)c2OC)cc(OC)c1,85% (inactive),79
O=C(O)c1ccc(N2C(=O)/C(=C\c3ccccc3)N=C2c2ccccc2)cc1,78% (inactive),78
CO[C@H]1C=CO[C@@]2(C)Oc3c(C)c(O)c4c(O)c(c(/C=N/N5CCN(C)CC5)c(O)c4c3C2=O)NC(=O)C(C)=CC=C[C@H](C)[C@H](O)[C@@H](C)[C@@H](O)[C@@H](C)[C@H](OC(C)=O)[C@@H]1C,113% (active),137
CC1(C)C(=O)OC(c2cccs2)C2(CCCCC2)C1=O (stereo not drawn),102% (inactive),110
Cc1coc2c1c(C)cc1oc(=O)c(Cc3ccccc3)c(C)c12,91% (inactive),91
Cc1cc(/C=N/O)c(C)n1-c1ccc(Br)cc1,78% (inactive),82
NS(=O)(=O)c1cc2c(cc1Cl)NC(CSCc1ccccc1)=NS2(=O)=O,84% (inactive),85
CC(C)COC(=O)C1C(=O)CC(C)(O)C(C(=O)OCC(C)C)C1c1cccnc1 (stereo not drawn),93% (inactive),100
CCN(CC)CCOC(=O)C(c1ccccc1)c1ccccc1,86% (inactive),84
Cn1c(=O)c2c(ncn2Cc2ccccc2)n(C)c1=O,81% (inactive),82
CC(NC(=O)c1ccc(OC2CCN(Cc3ccccn3)CC2)cc1)c1ccccc1 (stereo not drawn),73% (inactive),66
O=C(O)C(O)c1ccccc1 (stereo not drawn),89% (inactive),81
CC(C)(C)c1csc(N/N=C/c2cccnc2)n1,93% (inactive),92
COc1ccccc1/C=C/CN1CCN(Cc2ccc(F)cc2)C(CCO)C1 (stereo not drawn),77% (inactive),77
Cc1cccc2c(C(=O)O)cc(-c3cccnc3)nc12,94% (inactive),93
CC(NCCc1ccc(O)cc1)C(O)c1ccc(O)cc1 (stereo not drawn),101% (inactive),96
Cn1c(=O)[nH]c(=O)c2c1nc(Br)n2CCCO,81% (inactive),84
O=C(NCC1CCCO1)c1ccc(OC2CCN(C(=O)C3CC3)CC2)cc1 (stereo not drawn),83% (inactive),76
O=C(Nc1cccc(-c2nc3ncccc3o2)c1)c1ccccc1,68% (inactive),72
